HT1080NT lethal: kills 2HG-producing HT-1080-NT fibrosarcoma cells; HT-1080-NT fibrosarcoma viability, CellTiter-Glo ATP luminescence, 48 h; Potency, µM (highest dose often 46.1 µM), for inactives: at the top dose activity, negative = less viability, usual class: cytotoxic; 1.6% of 360,000 active; AID 686970;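 note: NT is the 2HG producing partner of a matched IDH1 knockdown line; potency is the fitted concentration of half-maximal effect; 0% = DMSO-treated cells and -100% = media-only wells without cells; nearly all actives have a fitted effect of over 55% in size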
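Read-out is CellTiter-Glo luminescence after 10 minutes at room temperature, following 48 hours' compound treatment of HT-1080-NT cells (750 cells/well, RPMI, 5% FBS, 37 degrees C).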
TDP1 cell CPT: DT40-hTDP1 cell growth loss with CPT | chicken DT40 Tdp1-/-;hTDP1 cells + 20 nM CPT, ATP luminescence, 48 h | Potency, µM (highest dose often 46.2 µM), without a hit: at the top dose activity change, negative = growth inhibition, most hits filed as inhibitors | 12% of 420,000 active; note: potency is the fitted concentration of half-maximal effect; nearly all actives have a fitted effect of over 55% in size
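Cell growth measured by CellTiter-Glo luminescence after a minimum 48 h, 37 C compound exposure with 20 nM CPT in Tdp1-knockout DT40 cells stably expressing hTDP1, seeded 400/well; qHTS titration format.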
TDP1 cell noCPT: qHTS for Inhibitors of human tyrosyl-DNA phosphodiesterase 1 (TDP1): qHTS in cells in absence of CPT | DT40 Tdp1-/- hTDP1 cells, no CPT, ATP luminescence, 48 h | Potency, µM (highest dose often 46.2 µM), for inactives: at the highest dose activity change, negative = growth inhibition, hits mostly inhibitors | 15% of 420,000 active; note: potency is the fitted concentration of half-maximal effect; nearly all actives have a fitted effect of over 55% in size
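Chicken DT40 Tdp1-/- cells stably complemented with human TDP1 were seeded at 400 cells/well with DMSO in place of 20 nM camptothecin. After compound pinning, cells grew at least 48 hr at 37 °C; viability read by CellTiter-Glo luminescence.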
HT1080 IDH1KD tx: HT-1080 IDH1 knockdown cell toxicity (counter line). AID 686971. Potency, µM (top dose mostly 46.1 µM), for the others: at the top dose activity, negative = toxicity, usual class: cytotoxic. 2% of 360,000 active. HT-1080 IDH1 knockdown viability, ATP luminescence, 48 h;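 note: potency is the fitted concentration of half-maximal effect; 0% = DMSO wells and -100% = cell-free medium wells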
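Luminescent ATP read-out (CellTiter-Glo, 10 min at room temperature) after 48 h compound exposure at 37 °C gave viability of IDH1-knockdown HT-1080 cells. Activity was normalised to DMSO and cell-free wells, then fitted as concentration-response curves.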
IL-1B inflam inh: inhibitors of inflammasome signaling (IL-1 beta secretion). THP-1 LPS/ATP IL-1B secretion, AlphaLISA, 16 h; active compounds read low. AID 743279. activity change, % at 57.5 µM. 4.7% of 360,000 active; in the data active = activity change below about -50%; inconclusive = mostly about -30% to -49%
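Secreted IL-1B measured by AlphaLISA bead assay after 16 h compound exposure of THP-1 cells; compounds (final up to 57.5 uM) added 1 h before LPS (250 ng/mL) and ATP (1.25 mM) stimulation; lower signal means less secretion.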
The depositor's hits bear a star; ? = inconclusive; / = no result given; [ ] = another dose, or the depositor's remark. Rows were chosen to be rich in hits. Some 19% of all compounds tested hit in one or more screens of this group. Unless noted, calls come from the whole dose curve; as a rule, active = well fitted curve in the direction sought with a large enough effect; inconclusive = small, poorly fitted or top-dose-only effect, or another doubt; inactive = no such curve, though single readings can be large; an effect the other way counts as inactive or inconclusive. Unless noted, % is set by controls: 0 for no effect and ±100 for the full control effect.

SMILES	HT1080NT lethal	TDP1 cell CPT	TDP1 cell noCPT	HT1080 IDH1KD tx	IL-1B inflam inh
COc1cccc(-c2sc3ccccc3c2-c2ccc(OCCN3CCCCC3)cc2)c1	-8%	?	18µM*	-15%	?
CC(C)c1c(C(=O)Nc2ccccc2)c(-c2ccccc2)c(-c2ccc(F)cc2)n1CC[C@@H](O)C[C@@H](O)CC(=O)O	/	?	15µM*	/	/
O=C1CN(C(=O)c2ccc(Br)o2)C(c2ccccc2)c2cc(Cl)ccc2N1 (configuration not stated)	-5%	15µM*	?	-17%	-19
Cc1cc(C(=O)Nc2cccc(-c3nc(CNC(=O)c4ccccc4C(F)(F)F)c(C)o3)c2)c(C)o1	/	?	21µM*	/	/
COc1ccc(NC(=O)C(=O)c2cn(CC(=O)N3CCCC3)c3ccccc23)cc1	?	0.41µM*	0.23µM*	0.37µM*	125
CCOC(=O)C1CCN(C(=O)c2cc3cc(Br)ccc3oc2=O)CC1	19%	5%	5%	4%	-2
COc1ccc2c(-c3ccc(S(N)(=O)=O)cc3)c(-c3ccc(S(C)(=O)=O)cc3)sc2c1	23µM*	23µM*	?	?	8
COc1ccc(SC[C@H](Cc2ccccc2)N2CC[C@@H](C(C)(C)C)CCC2=O)cc1	-2%	18µM*	?	-5%	-51*
COc1cc(C(=O)Oc2cccc(/C=N/NC(=O)c3cccnc3)c2)cc(OC)c1OC	?	6.5µM*	9.2µM*	18µM*	30
O=C(NCc1nc2ccccc2[nH]1)C1=C[C@H](c2ccc(Br)cc2)C[C@H](OCc2ccc(CO)cc2)O1	-3%	?	?	-16%	-23
Nc1cccc(S(=O)(=O)N2CCOCC2)c1	/	1%	17%	/	/
CCCCCN1C(C(=O)c2ccccc2)=C(NC(=O)c2ccccc2Cl)c2ccccc2S1(=O)=O	/	?	8.2µM*	/	/
Cc1ccc(NC(=O)CN(C)C(=O)c2ccc(OCc3c(C)noc3C)cc2)cc1	9%	-20%	-22%	11%	5
O=S(=O)(NCCC1=CCCCC1)c1cccc(Br)c1	-9%	?	18µM*	-21%	2
COCCn1c(C)cc(C2=NNC(=Nc3ccc(Cl)cc3Cl)SC2)c1C	-1%	?	?	10%	-5
COc1ccc(N(CC(=O)N2CCN(c3cccc(C)c3C)CC2)S(=O)(=O)c2c(C)noc2C)cc1	-11%	21µM*	16µM*	-12%	-28
CCCNC(=S)Nc1ccc(F)cc1F	4%	-1%	?	-5%	27
CN1/C(=C/C=N/n2cnnc2)C(C)(C)c2ccccc21	0%	18µM*	23µM*	0%	25
O=C(O)c1ccc2c3n(nc2c1)-c1ccc(Cl)cc1CO3	-7%	-24%	-9%	-9%	22
COc1cccc(/C=C/C(=O)N2CCN(c3n[nH]c(=O)[nH]c3=O)CC2)c1OC	1%	-7%	6%	-3%	1
COc1cccc(C(=O)NCC2Cc3c(F)ccc(-c4ncccn4)c3O2)c1OC (configuration not stated)	/	-7%[9.04 µM]	?	/	/
Cc1ccc(NC(=O)C(C)SCc2nc3sc(C)c(C)c3c(=O)[nH]2)nc1 (configuration not stated)	9%	-4%	-12%	17%	1
Cc1ccc2sc(N(Cc3cccnc3)C(=O)CCOc3ccccc3)nc2c1C	/	23µM*	18µM*	/	/
Fc1ccc(C2=CC(c3ccc(F)cc3)n3c(nc4ccccc43)N2)cc1 (configuration not stated)	/	15µM*	5.2µM*	/	/
Cc1[nH]n(-c2ccccc2)c(=O)c1C(c1ccc(C(=O)O)cc1)c1c(C)[nH]n(-c2ccccc2)c1=O	0%	?	?	4%	-1
SMILES	HT1080NT lethal	TDP1 cell CPT	TDP1 cell noCPT	HT1080 IDH1KD tx	IL-1B inflam inh
CCc1ccc(NC(=O)c2cnn(-c3ccccc3)c2C)cc1	-1%	-4%	?	0%	?
CCOC(=O)C1CCCN(C(=O)c2ccc3c(=O)n(Cc4ccccc4OC)c(=S)[nH]c3c2)C1 (configuration not stated)	-26%	?	18µM*	?	24
CCOC(=O)c1ccc(NC(=O)CC2S/C(=N/N=C/c3c[nH]c4ccccc34)NC2=O)cc1 (configuration not stated)	?	-23%	?	?	-68*
COc1cccc(NC(=O)c2sc3nc(N4CCOCC4)c4c(c3c2N)CCCC4)c1	0%	26µM*	23µM*	-4%	-6
CCn1c(CNc2ccc(Cl)cc2)nnc1SCCN1CCCCC1	-6%	21µM*	18µM*	-4%	-5
CC(=O)c1ccc(NC(=O)c2ccc3c(=O)n4c(nc3c2)CCCCC4)cc1	-11%	?	?	-1%	-13
CC(=O)c1ccccc1NC(=O)c1ccc(OCc2c(C)noc2C)cc1	-9%	?	18µM*	-3%	-66*
CC(C)C[C@H]1COc2cccc(N3CCN(Cc4ccccc4F)CC3)c2S(=O)(=O)N1	?	?	18µM*	-20%	-11
COC(=O)CN1C(=O)C(C)(C)c2cc(S(=O)(=O)NCc3ccc(Cl)cc3)ccc21	/	?	-6%	/	/
CN(C)N1C(N)=C(C#N)C(c2ccc(Br)cc2)C2=C1CC(C)(C)CC2=O (configuration not stated)	0%	-4%	1%	-7%	9
N#CC(C(=O)c1ccccc1)=C1SCCS1	14%	3%	-10%	12%	-1
O=C(NC(=S)Nc1cccc(O)c1)C12CC3CC(CC(C3)C1)C2	2%	?	?	-14%	0
CC(C)c1ccc(Nc2nnc(SCC(=O)NCC3CCCO3)s2)cc1 (configuration not stated)	6%	?	16µM*	-16%	11
O=C(NCc1ccccc1)C(c1cccc2ccccc12)n1c(=O)c(-c2ccccc2)nc2ccccc21 (configuration not stated)	-19%	13µM*	?	-2%	-4
CCSc1nnc(NC(=O)NC(CC)(C(F)(F)F)C(F)(F)F)s1	18µM*	?	15µM*	?	?
Cc1c(C(=O)N2CCC(Cc3ccccc3)CC2)sc2ncnc(NCc3ccccn3)c12	/	?	-29%	/	/
COc1c(C)cccc1C(=O)Nc1ccc(Cl)c(-c2nc3cc(C)ccc3o2)c1	/	15µM*	9.2µM*	/	/
CCc1ccc(S(=O)(=O)c2nnn3c2nc(N(C)Cc2ccccc2)c2cc(Cl)ccc23)cc1	/	-3%	-7%	/	/
CCCS(=O)(=O)Nc1ccc(N2CCCCC2)c(S(=O)(=O)Nc2ccccc2OC)c1	-3%	?	16µM*	1%	-6
